# Compound activity from PubChem BioAssay.
# HCMV antiviral = blocks human cytomegalovirus replication | HFF cells, HCMV-luciferase reporter, 72 h; hits give low values | activity change, negative = inhibition, % at 57.5 µM | actives 4.5% (n = 410,000) | AID 1259415; in the data active means activity change below about -60%; inconclusive means no clear call, values can overlap the other calls; inactive means above about -39%; further: on the % scale 0 is the no-effect control and ±100 the full control effect
#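 Two compound doses tested in HFFs infected with HCMV-luciferase, MOI 1 PFU/cell, 72 h at 37C. Lysate luminescence read with OneGlo; data normalized against buffer-only and 10uM Salinomycin inhibitor controls.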
# HCV inh = inhibitors of hepatitis C virus infection; AID 651820; actives 3.4% (n = 340,000); Huh7.5.1 HCVcc-Cre infection, luciferase reporter, 44 h; Potency, µM (highest dose often 41.8 µM), for inactives: at the highest dose activity change, negative = inhibition, actives largely listed as inhibitors; further: potency means the concentration at half of the fitted maximal effect; on the % scale 0 is the no-effect control and ±100 the full control effect
#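 Infectious HCVcc-Cre (~0.5 moi) was added to cells just after compound, with cells seeded 4 h earlier at 1,000 per well. Luciferase activity after 44 h culture reported infection; substrate was incubated 15 min at room temperature before reading.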
# Pf growth 48h = inhibits P. falciparum growth in the first generation, 48 h; P. falciparum luciferase growth in erythrocytes, 48 h; Potency, µM (titrated, usually from 28.7 µM), for the others: at the highest dose activity change, negative = inhibition, actives largely listed as inhibitors; actives 5.9% (n = 310,000); AID 504832; further: potency means the concentration at half of the fitted maximal effect; on the % scale 0 is the no-effect control and ±100 the full control effect
#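 Firefly luciferase activity from engineered P. falciparum reports growth; inhibitors lower the luminescent signal. Cultures contained 2% hematocrit erythrocytes at 0.1% final parasitemia.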
# Shiga inhibitor = inhibitors of Shiga toxin in Vero cells; Vero cells, Shiga toxin protein synthesis inhibition reporter; inhibition, % at 38.7 µM; actives 9.2% (n = 290,000); in the data active means inhibition mostly above about 28%, no sharp cut-off; inactive means mostly below about 43%; further: 0% is about no effect
# Cycloheximide cs = affects cycloheximide protein synthesis inhibition readout, counter-screen. cell reporter, cycloheximide protein synthesis inhibition counterscreen. max response, %. actives 12% (n = 300,000); in the data active means max response mostly above about 13%, no sharp cut-off; inactive means mostly below about 14%; further: read at 38.3 µM for the half of the compounds with a filed dose; 0% is about no effect
# Pf growth 96h = inhibits malaria parasite growth, 96 h; P. falciparum luciferase reporter growth, 96 h; Potency, µM (doses to about 28.7 µM), for the others: top-dose activity change, negative = inhibition, most hits filed as inhibitors; actives 6.9% (n = 320,000); further: potency means the concentration at half of the fitted maximal effect; on the % scale 0 is the no-effect control and ±100 the full control effect
#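 96 h incubation, 37 C, 5% CO2, of luciferase-reporter P. falciparum-infected RBCs (2% hematocrit, 0.05% parasitemia final) with test compounds; endpoint luminescence.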
# * = called active by the depositor; ? = inconclusive; nt = no result given; [ ] = dose if it differs, or a comment. Most compounds without a hit are left out; they make up all but 21% or so of the library. Unless noted, the call rests on the fitted dose curve; in most records, active means well fitted inhibition curve with a large enough effect; inconclusive means small, poorly fitted or top-dose-only effect, or another doubt; inactive means no such curve, though single readings can be large or run the other way.
SMILES,HCMV antiviral,HCV inh,Pf growth 48h,Shiga inhibitor,Cycloheximide cs,Pf growth 96h
COc1ccc(CCNC(=O)CSc2nnc3ccc(-c4cccnc4)nn23)cc1,-32,1%,?,-9,-5,?
O=C(Nc1cccc2ccccc12)/C(=C/c1ccc([N+](=O)[O-])cc1)NC(=O)c1ccccc1,30,?,?,-3,1,9.3µM*
Cc1ccc(NC(=O)N(Cc2ccco2)Cc2cc3cc(C)cc(C)c3nc2Cl)cc1,-10,?,?,48*,27*,?
O=C(Nc1nc2ccccc2n1CCN1CCCCC1)c1ccc(Cl)cc1,nt,nt,nt,36,10,49%
Nc1sc(-c2ccccc2)cc1C(=O)O,nt,nt,nt,55*,29*,-21%
O=C(NCc1ccncc1)C(=O)Nc1ccc2c(c1)OCO2,-27,10%,36%,16,17,47%
COC(=O)[C@@]1(Cc2ccc(OC)cc2)[C@H]2c3cc(C(=O)N(C)C)n(C[C@H](O)CO)c3C[C@H]2CN1C(=O)c1ccccc1,16,3%[8.37 µM],?,-2,-3,8.3µM*
C=CCNc1oc(-c2cccs2)nc1C#N,-13,?,42%,51*,19*,nt
COc1cccc(CNC(=O)c2nn(-c3ccc(C)cc3)c(=O)c3c2c2ccccc2n3C)c1,28,nt,nt,nt,nt,nt
Cc1cccc(NC(=S)N2CCN(S(=O)(=O)c3ccccc3)CC2)c1,?,-6%,?,-6,-1,-1%
Cc1c(CCOC(=O)CC23CC4CC(CC(C)(C4)C2)C3)sc[n+]1CC(=O)c1ccccc1,-71*,-4%,?,3,-2,-10%
O=C(CSc1nc2c(c(=O)[nH]1)CCC2)Nc1ccccc1F,-4,nt,nt,nt,nt,nt
Cc1ccccc1CSCC(=O)NCc1ccco1,37,3%,11%,36*,21,26%
CC(=O)Nc1ccc(S(=O)(=O)N2CCN=C2SCc2ccc(C)cc2)cc1,17,?,45%,88*,50*,53%
Cc1nnc(SCC(=O)Nc2ccc3c(c2)OCCO3)n1N,0,-10%,15%,18,10,nt
C[N+](C)(C)CC1CCCC(C[N+](C)(C)C)C1=O (stereo not drawn),-28,2.2µM*,nt,nt,nt,nt
CCS(=O)(=O)N1CCc2cc(C(=O)NCCc3ccccc3)ccc21,92,nt,nt,nt,nt,nt
Cc1nn(C)c2c1c(C(F)(F)F)cc(=O)n2C(C)C(=O)Nc1ccccc1F (stereo not drawn),1,nt,nt,nt,nt,nt
COc1ccc(Cl)cc1NC(=O)CC(=O)Nc1cc(Cl)ccc1OC,-26,-6%,?,8,7,8%
NC(=O)CCCCC1CCSS1 (stereo not drawn),nt,nt,?,nt,nt,11µM*
Clc1cccc(Cc2c(-c3ccccc3)nc3ccc(Cl)cn23)c1,28,nt,nt,nt,nt,nt
Cc1ccc(OCC(=O)Nc2nonc2-c2ccc(Br)cc2)cc1C,-14,nt,nt,nt,nt,nt
CCN(CC)S(=O)(=O)c1cccc(-c2nnc(SCCCC(=O)c3ccc(F)cc3)o2)c1,-38,?,9.3µM*,13,-2,0%
CCOC(=O)[C@H]1[C@H]2COc3ccc(C)cc3[C@@H]2N2C(=O)c3ccc(Cl)cc3NC(=O)[C@@]12C,1,-67%,nt,nt,nt,nt
CC(C)c1ccc(/C=C2\CC/C(=C\C=N\N(C)C)C2=O)cc1,33,10%,nt,125*,55*,?
SMILES,HCMV antiviral,HCV inh,Pf growth 48h,Shiga inhibitor,Cycloheximide cs,Pf growth 96h
COc1ccc(CCNC(=O)c2c[nH]c3ccccc3c2=O)cc1OC,31,?,?,-4,4,-25%
CCCCS(=O)(=O)N1CCC(C(=O)NCC2CCCO2)CC1 (stereo not drawn),-24,20%,1%,-6,6,3%
COc1ccc(Cn2c(CO)cnc2SCC(=O)Nc2ccc3c(c2)OCCO3)cc1,27,nt,nt,nt,nt,nt
Cc1ccc([N+](=O)[O-])cc1S(=O)(=O)NCCc1c(C)[nH]c2ccccc12,-6,-11%,-18%,-11,12,?
CCOc1c(C)cnc2c1c(=O)n(Cc1ccccc1F)c(=O)n2C,0,-3%,11%,-4,-2,3%
COc1ccccc1C(=O)NCCC(=O)N1CCN(c2cccc(C(F)(F)F)c2)CC1,-2,9%,?,nt,nt,4%
